Laboratory results: PMC5540273 (PLoS ONE, 2017)
Read-outs that look alike come from different tables or passages of the source.

Key:
[1] = tested on: DYRK1B; conditions: n = 1
[2] = tested on: DYRK2; conditions: concentration: 1 μM, replicates: in singlicate; n = 1
[3] = tested on: EGFR; conditions: concentration: 1 μM, replicates: in singlicate; n = 1
[4] = tested on: EIF2AK1; conditions: n = 1
[5] = tested on: EPHA1; conditions: concentration: 1 μM, replicates: in singlicate; n = 1
[6] = tested on: EPHA2; conditions: concentration: 1 μM, replicates: in singlicate; n = 1
[7] = tested on: EPHA3; conditions: concentration: 1 μM, replicates: in singlicate; n = 1
[8] = tested on: EPHA4; conditions: concentration: 1 μM, replicates: in singlicate; n = 1
[9] = tested on: EPHA5; conditions: concentration: 1 μM, replicates: in singlicate; n = 1
[10] = tested on: EPHA6; conditions: n = 1
[11] = concentration: 1 μM, replicates: in singlicate
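Also: KINOMEscan kinase panel screen.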

SMILES | %Inh ([1]; 1 µM) [%] | %Inh [2] [%] | %Inh [3] [%] | %Inh ([4]; 1 µM) [%] | %Inh [5] [%] | %Inh [6] [%] | %Inh [7] [%] | %Inh [8] [%] | %Inh [9] [%] | %Inh ([10]; 1 µM) [%] | %Inh [1, 11] [%] | %Inh [4, 11] [%] | %Inh [10, 11] [%]
Cn1cc(-c2cnc(N)c3c(-c4ccc5c(c4)CCN5C(=O)Cc4ccccc4)csc23)cn1 [GSK2593074] | 0 | 8 | 3 | 7 | 11 | 0 | 0 | 11 | 0 | 11 |  |  | 
COC(=O)Nc1nc2ccc(Oc3ccc(CC(=O)Nc4cc(C(F)(F)F)ccc4F)cc3)cc2[nH]1 [GW680903] |  | 0 | 30 |  | 12 | 54 | 100 | 21 | 0 |  | 8 | 3 | 34
Cn1cc(-c2ccc3c(c2)CCN3C(=O)Cc2cc(F)cc(C(F)(F)F)c2)c2c(N)ncnc21 [GSK2635225] |  | 4 | 23 |  | 21 | 11 | 26 | 0 | 0 |  | 0 | 22 | 17
Cl.Cl.NC(CNC(=O)c1cc(Br)c(-c2ccnc3[nH]ccc23)s1)c1ccccc1 (stereo not shown) [GSK1322949] |  | 80 | 17 |  | 24 | 1 | 26 | 0 | 0 |  | 95 | 1 | 0
c1ccc(Oc2ccc(Nc3ccnc4cc(-c5ccc(CN6CCCCC6)o5)ccc34)cc2)nc1 [GW567143] |  | 10 | 55 |  | 78 | 0 | 6 | 3 | 0 |  | 0 | 0 | 0
COc1cccc(-c2nc(-c3ccccc3)[nH]c2-c2ccncc2)c1 [SB-610250] |  | 2 | 12 |  | 18 | 0 | 0 | 17 | 0 |  | 20 | 5 | 9
CC(=O)Nc1cn2nc(Oc3cccc(NC(=O)c4cccc(C(F)(F)F)c4)c3)ccc2n1 |  | 0 | 58 |  | 75 | 99.2 | 65 | 96 | 96.2 |  | 0 | 0 | 94.3
CC(C)c1nc(-c2cccc(NS(=O)(=O)c3c(F)cccc3F)c2)c(-c2ccnc(Nc3ccc(N4CCOCC4)nc3)n2)s1.Cl [GSK1723980] |  | 18 | 99.1 |  | 97.7 | 0 | 18 | 27 | 0 |  | 0 | 66 | 77
N#CC1(c2cccc(C(=O)Nc3cccc(Oc4ccc5nc(NC(=O)C6CC6)sc5n4)c3)c2)CC1 |  | 0 | 36 |  | 76 | 97.1 | 50 | 81 | 89 |  | 1 | 0 | 91.3
Cc1cc(-c2ccnc(Nc3cccc(C#N)c3)n2)cc(C)c1O [GSK1440913] |  | 61 | 38 |  | 27 | 24 | 4 | 13 | 0 |  | 51 | 0 | 13
O=C(Nc1n[nH]c2nc(-c3cccc(O)c3)ccc12)C1CC1 [SB-711805] |  | 79 | 5 |  | 13 | 0 | 19 | 0 | 0 |  | 86 | 0 | 15
Nc1ncc(-c2ccc3nccc(-c4ccncc4)c3c2)cc1S(=O)(=O)N1CCCCC1 [GSK1693850] |  | 22 | 1 |  | 0 | 21 | 22 | 3 | 0 |  | 2 | 0 | 0
CN(c1ccc(F)c(NC(=O)c2cccc(OC(C)(C)C#N)c2Cl)c1)c1ccc2nc(NC(=O)C3CC3)sc2n1 |  | 0 | 64 |  | 58 | 67 | 31 | 20 | 0 |  | 46 | 7 | 27
Cc1ccc(NC(=O)c2ccnc(N3CCCCC3)c2)cc1-c1ccc(C(=O)NCC2CC2)cc1 [GW775610] |  | 2 | 26 |  | 0 | 5 | 6 | 0 | 31 |  | 29 | 0 | 0
NCCC(NC(=O)c1cc(Br)c(-c2ccnc3[nH]ccc23)s1)c1ccccc1.O=C(O)C(F)(F)F.O=C(O)C(F)(F)F (stereo not shown) [GSK1307810] |  | 57 | 19 |  | 10 | 1 | 35 | 0 | 0 |  | 70 | 0 | 0
O=C(Nc1n[nH]c2cc(-c3cccs3)ccc12)C1CC1 [SB-731284] |  | 34 | 4 |  | 0 | 0 | 13 | 0 | 0 |  | 0 | 7 | 0
